# Measurements as given in PubChem BioAssay.
# Entries with a potency or affinity are not part of this list. The source made the active and inactive calls.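 Rule for the calls: active = a fitted half-maximal concentration no higher than twice the top valid tested dose, with signal falling as cells die; inconclusive = flat curve between -70% and -30%, or poor fit; inactive = the rest, including signal rising instead of falling.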
# Assay: viability loss in HeLa cells – cell-based, ATP luminescence, cherry-pick samples, cytotoxicity control, dose response (AID 687004)
# Conditions: ATP luminescence (CellTiter-Glo), 48 h; series mostly up to 26 µM
row,Structure (SMILES),outcome
1,C[C@@H]1CN([C@@H](C)CO)C(=O)CCCn2cc(nn2)CO[C@@H]1CN(C)C(=O)NC1CCCC1,inactive
2,CCCNC(=O)Nc1ccc2c(c1)C(=O)N(C)C[C@H](OC)[C@@H](C)CN(C(=O)CC)[C@@H](C)CO2,inactive
3,COCC(=O)N(C)C[C@@H]1Oc2ncc(C#CCC3CCCC3)cc2C(=O)N([C@@H](C)CO)C[C@H]1C,inactive
4,C[C@@H]1CN([C@H](C)CO)C(=O)c2cc(/C=C/c3ccccc3)cnc2O[C@@H]1CN(C)S(C)(=O)=O,inactive
5,Cc1cc(C)c(NC(=O)C2CCCN2CCO)c(C)c1 (stereo not drawn),inactive
6,CCCNC(=O)[C@@H]1[C@@H](CO)[C@@H]2Cn3c(cccc3=O)[C@H]1N2C(=O)Nc1cc(F)ccc1F,inactive
7,C[C@H]1CN([C@@H](C)CO)C(=O)c2cccc(NS(=O)(=O)c3cn(C)cn3)c2O[C@@H]1CN(C)CC1CCCCC1,inactive
8,Cc1ccc(C2=NN(C(=O)c3ccc(Br)o3)C(c3ccc(C)cc3)C2)cc1 (stereo not drawn),inactive
9,C[C@@H]1CCCCO[C@H](CN(C)Cc2ccncc2)[C@@H](C)CN([C@@H](C)CO)C(=O)c2cc(NC(=O)Nc3ccccc3)ccc2O1,inactive
10,CNC[C@@H]1Oc2cc(Br)ccc2S(=O)(=O)N([C@H](C)CO)C[C@H]1C,inactive
11,O=C(c1cccc(Br)c1)N1CCN(c2ccccn2)CC1,inactive
12,CC(=O)NNC(=O)CSc1nnc(-c2ccccc2)c(-c2ccccc2)n1,inactive
13,C[C@H](CO)N1C[C@H](C)[C@H](CN(C)C(=O)Nc2ccc3c(c2)OCO3)Oc2ncc(-c3ccc(F)cc3)cc2C1=O,inactive
14,CCCN1C[C@H](C)[C@@H](OC)CN(C)C(=O)c2cc(NC(=O)c3cccc(F)c3)ccc2OC[C@H]1C,inactive
15,CCC(=O)N[C@@H]1C=C[C@H](CC(=O)NCC2CCCCC2)O[C@H]1CO,inactive
16,O=C(C[C@H]1CC[C@@H](NC(=O)c2ccc3c(c2)OCO3)[C@@H](CO)O1)NCc1ccc(F)cc1,inactive
17,O=C(C[C@H]1CC[C@H]2[C@@H](COC[C@@H](O)CN2C(=O)c2ccc(F)cc2)O1)N1CCOCC1,inactive
18,COc1cccc(-c2cn(CC[C@@H]3CC[C@H](NC(C)=O)[C@@H](CO)O3)nn2)c1,inactive
19,CC1=C(C(=O)OCc2ccccc2)C(c2ccccc2)NC(=O)N1 (stereo not drawn),inactive
20,CC(C)NC(=O)N1CC[C@@H]2[C@@H](CO)N(C)c3ccc(-c4cccc(F)c4)cc3[C@@H]21,inactive
21,Cc1cc(C)c(NC(=O)C(C)N2CCCCCC2)c(C)c1 (stereo not drawn),inactive
22,COc1ccc(NC(=O)Nc2ccc3c(c2)C(=O)N([C@@H](C)CO)C[C@@H](C)[C@H](CN(C)C(=O)Cc2ccccc2)OCCCC[C@H](C)O3)cc1,inactive
23,COCC#Cc1cnc2c(c1)C(=O)N([C@H](C)CO)C[C@H](C)[C@H](CN(C)C(=O)C1CC1)O2,inactive
